According to PubChem BioAssay (Tox21):
Values joined by “and” are separate entries in the source; they are usually repeats but may differ in a detail not shown here. Identical values can stand only once. Records with an inconclusive call do not appear. A call without a number means that no potency is given here. The source holds several records for some structures; these can differ, active in one and inactive in another. Active and inactive are the calls of the source. Unless noted, calls follow the shape of the full dose curve.

Key:
[1] = Nuclear factor erythroid 2-related factor 2/antioxidant responsive element (Nrf2/ARE) small molecule agonists: qHTS cell viability counter screen in human keratinocytes (AID 1919968; active = well fitted curve in the direction sought with a large enough effect in the repeat runs; an effect the other way counts as inactive or inconclusive; also: nearly all actives have a fitted effect of over 55% in size; also: potency is read from the fitted curve at half-maximal effect)
Summary of the method: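 Seed 1,500 KeratinoSens cells per well, then incubate 5 h at 37 C/5% CO2. Add compounds in DMSO and incubate 23 h. Add CellTiter-Fluor, wait 1 h and read fluorescence.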

[2] = Nuclear factor erythroid 2-related factor 2/antioxidant responsive element (Nrf2/ARE) small molecule agonists: luciferase reporter gene qHTS assay in human keratinocytes (AID 1919969); also: nearly all actives have a fitted effect of over 35% in size; also: potency is read from the fitted curve at half-maximal effect
[3] = target: Gonadotropin-releasing hormone receptor (Homo sapiens) (UniProt P30968); experiment: Human gonadotropin-releasing hormone receptor (GnRHR) small molecule agonists, calcium flux assay in GnRHR-HEK293 cells (AID 1920063); also: nearly all actives have a fitted effect of over 35% in size
Summary of the method: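 Cells: HEK293 stably expressing human GnRHR. Steps: overnight (18 h) culture, 1 h calcium dye loading at 37 C, compound addition, kinetic fluorescence read at 480/540 nm. Each compound tested at 15 concentrations in triplicate.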

[4] = G protein-coupled receptor (GPCR) small molecule agonists, calcium flux assay: HEK293 wild type cell line counter screen (AID 1920065)
Summary of the method: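 Counter-screen of the Tox21 10K library for non-specific calcium release: dye-loaded cells received compounds in DMSO and were monitored by kinetic fluorescence (480/540 nm, 3 min). Fifteen concentrations, run in triplicate.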

[5] = p53 small molecule agonists, cell-based qHTS assay with human liver microsomes (AID 1963577);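 also: p53 response element beta-lactamase reporter cells with liver microsomes plus NADPH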
Summary of the method: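 p53RE-bla cells; 5 h settle, 37 C/5% CO2; cpd + HLM 0.5 mg/mL + NADPH 0.5 mg/mL (final); 16 h 37 C; LiveBLAzer 2 h RT dark; fluorescence readout.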

[6] = p53 small molecule agonists, cell-based qHTS assay with human liver microsomes: qHTS cell viability counter screen (AID 1963579); also: nearly all actives have a fitted effect of over 45% in size
Summary of the method: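 Luminescent CellTiter-Glo read-out, 30 min at room temperature, gauged cytotoxicity in p53RE-bla cells exposed 16 h at 37 C to DMSO-dissolved compounds with metabolic activation by human liver microsomes and NADPH, each 0.5 mg/mL final.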

[7] = p53 small molecule agonists, cell-based qHTS assay with rat liver microsomes: qHTS cell viability counter screen (AID 1963580); also: nearly all actives have a fitted effect of over 45% in size
Summary of the method: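 Viability is assessed in parallel with the p53 reporter read: HCT-116 p53RE-bla cells receive compounds plus rat microsomes and NADPH (0.5 mg/mL final apiece), incubate 16 h at 37 C, and then CellTiter-Glo luminescence is recorded.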

[8] = p53 small molecule agonists, cell-based qHTS assay: qHTS cell viability counter screen (AID 1963581); also: nearly all actives have a fitted effect of over 45% in size
Summary of the method: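 Cells: HCT-116 with p53 response element-driven beta-lactamase. Treatment: 16 h, 37 C, compounds in DMSO. Read: CellTiter-Glo luminescence after 30 min RT.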

[9] = p53 small molecule agonists, cell-based qHTS assay (AID 1963582; active = well fitted activation curve with a large enough effect in the signal ratio in the repeat runs, not every such curve was filed as active; the % refers to the signal ratio)
Summary of the method: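 Quantitative HTS in p53RE-bla cells: after a 5 h settling period, compounds delivered in DMSO were left on cells for 16 h at 37 C, and reporter induction was measured as fluorescence following 2 h substrate loading.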

[10] = target: 5-hydroxytryptamine receptor 2A (Homo sapiens) (UniProt P28223); experiment: 5-hydroxytryptamine receptor 2A (HTR2A) small molecule antagonists, cell-based qHTS assay (AID 1963586); also: nearly all actives have a fitted effect of over 45% in size
Summary of the method: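 Antagonist-mode intracellular calcium assay: DOI (4 nM) added after 5 min compound pre-incubation at room temperature to dye-loaded HTR2A-CHO cells. Fluorescence followed for 3 min, sampled every second.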

[11] = target: 5-hydroxytryptamine receptor 2A (Homo sapiens) (UniProt P28223); experiment: 5-hydroxytryptamine receptor 2A (HTR2A) small molecule agonists, cell-based qHTS assay (AID 1963587); also: nearly all actives have a fitted effect of over 30% in size
Summary of the method: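 CHO cells stably expressing human HTR2A, plated 18 h, loaded with calcium dye 1 h at 37 C. Agonist mode: compounds added and intracellular calcium fluorescence recorded kinetically for 2 min at 1 sec intervals.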

[12] = target: Muscarinic acetylcholine receptor M1 (Homo sapiens) (UniProt P11229); experiment: Cholinergic receptor muscarinic 1 (CHRM1) small molecule antagonists, cell-based qHTS assay (AID 1963588); also: nearly all actives have a fitted effect of over 40% in size
Summary of the method: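 CHRM1-CHO calcium-flux assay, antagonist mode. Cells were seeded 18 h, dye-loaded 1 h at 37 C and given compound for 5 min at RT, then acetylcholine was added at 50nM. FDSS fluorescence was read 3 min; 15 concentrations, three runs.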

[13] = target: Muscarinic acetylcholine receptor M1 (Homo sapiens) (UniProt P11229); experiment: Cholinergic receptor muscarinic 1 (CHRM1) small molecule agonists, cell-based qHTS assay (AID 1963589); also: nearly all actives have a fitted effect of over 35% in size
Summary of the method: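 Agonist-mode qHTS in CHO cells stably carrying human muscarinic M1. Intracellular calcium is tracked by fluorescence every second after compound transfer; each compound runs at 15 concentrations in three independent runs.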

[14] = cAMP Responsive Elements (CRE) small molecule agonists, cell-based qHTS assay (AID 1963590)
Summary of the method: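 Agonist mode qHTS in CRE-bla HEK 293T cells: compounds dosed from DMSO for 3 h at 37 C/5% CO2, followed by LiveBLAzer B/G FRET substrate for 2 h at room temperature.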

[15] = cAMP Responsive Elements (CRE) small molecule antagonists, cell-based qHTS assay (AID 1963591; active = well fitted inhibition curve with a large enough effect in the signal ratio in the repeat runs, not every such curve was filed as active; the % refers to the signal ratio)
Summary of the method: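 Antagonist mode: test compounds are co-incubated with the adenylyl cyclase activator NKH477 (0.25 uM final) on CRE-bla HEK293T cells for 3 h at 37 °C, followed by LiveBLAzer substrate loading.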

[16] = target: Beta-2 adrenergic receptor (Homo sapiens) (UniProt P07550); experiment: Adrenergic beta2 receptor (ADRB2) small molecule antagonists, cell-based qHTS assay (AID 1963592); also: series mostly up to about 92 µM; nearly all actives have a fitted effect of over 50% in size
Summary of the method: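 Cells (CHO, stable ADRB2 overexpression) incubated 18-20hr at 37C; compounds added from DMSO; agonist mix (1nM isoproterenol, 100uM IBMX, 25uM Ro-20-1724) added; 0.5hr RT; d2-cAMP and anti-cAMP-cryptate added; 1hr RT; 665/615 nm read.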

[17] = target: Beta-2 adrenergic receptor (Homo sapiens) (UniProt P07550); experiment: Adrenergic beta2 receptor (ADRB2) small molecule agonists, cell-based qHTS assay (AID 1963593);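 also: CHO cells stably overexpressing human ADRB2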
Summary of the method: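 CHO cells stably over-expressing ADRB2 were plated overnight at 37C, then dosed with compounds plus a stimulation mix containing 100uM IBMX and 25uM Ro-20-1724 for 0.5hr at room temperature. cAMP was measured by HTRF competition, 1hr.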

[18] = target: D(2) dopamine receptor (Homo sapiens) (UniProt P14416); experiment: Dopamine D2 receptor (DRD2) small molecule agonists, cell-based qHTS assay (AID 1963594); also: nearly all actives have a fitted effect of over 35% in size
Summary of the method: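 HEK293 cells stably expressing human DRD2, pre-treated with PDE inhibitor Ro20-1724 (0.1 mM final) and compound 10 min at room temperature, then stimulated with NKH477 (200nM […]) for 30 min. cAMP read by HTRF (665/620 nm).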

[19] = target: D(2) dopamine receptor (Homo sapiens) (UniProt P14416); experiment: Dopamine D2 receptor (DRD2) small molecule antagonists, cell-based qHTS assay (AID 1963595; active = well fitted inhibition curve with a large enough effect in the signal ratio in the repeat runs, with a control signal flat; the % refers to the signal ratio)
Summary of the method: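 DRD2-HEK293; 0.1 mM Ro20-1724; cpd 10 min RT; NKH477 200 nM + quinpirole 12 nM, 30 min RT; HTRF cAMP (cAMP-d2/anti-cAMP cryptate), 665/620 nm ratio after 1 h.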

[20] = target: KiSS-1 receptor (Homo sapiens) (UniProt Q969F8); experiment: Human kisspeptin (KISS1R) small molecule agonists, calcium flux assay in KISS1R-HEK293 cells (AID 1920064; active = well fitted curve in the direction sought with a large enough effect in the repeat runs; an effect the other way counts as inactive or inconclusive)
Summary of the method: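 Cells plated and incubated 18 h; dye added, 1 h at 37 C; compounds in DMSO pinned in; signal read at 480/540 nm every second for 3 min. Each compound tested at 15 concentrations in triplicate.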

Sequence of D(2) dopamine receptor (Homo sapiens) (P14416 whole entry, looked up): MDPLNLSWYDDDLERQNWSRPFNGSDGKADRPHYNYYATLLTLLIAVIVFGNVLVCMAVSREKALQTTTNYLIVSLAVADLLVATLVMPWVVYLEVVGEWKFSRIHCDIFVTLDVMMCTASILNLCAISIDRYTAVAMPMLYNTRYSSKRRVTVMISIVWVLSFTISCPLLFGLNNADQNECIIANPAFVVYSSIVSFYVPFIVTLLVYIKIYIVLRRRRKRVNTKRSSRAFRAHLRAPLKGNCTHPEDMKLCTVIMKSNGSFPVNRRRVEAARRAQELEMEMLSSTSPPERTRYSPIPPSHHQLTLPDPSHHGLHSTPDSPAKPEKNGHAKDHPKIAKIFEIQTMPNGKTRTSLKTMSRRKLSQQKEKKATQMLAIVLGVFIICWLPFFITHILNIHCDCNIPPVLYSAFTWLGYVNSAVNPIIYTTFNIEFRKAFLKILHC
Sequence of Gonadotropin-releasing hormone receptor (Homo sapiens) (P30968 whole entry, looked up): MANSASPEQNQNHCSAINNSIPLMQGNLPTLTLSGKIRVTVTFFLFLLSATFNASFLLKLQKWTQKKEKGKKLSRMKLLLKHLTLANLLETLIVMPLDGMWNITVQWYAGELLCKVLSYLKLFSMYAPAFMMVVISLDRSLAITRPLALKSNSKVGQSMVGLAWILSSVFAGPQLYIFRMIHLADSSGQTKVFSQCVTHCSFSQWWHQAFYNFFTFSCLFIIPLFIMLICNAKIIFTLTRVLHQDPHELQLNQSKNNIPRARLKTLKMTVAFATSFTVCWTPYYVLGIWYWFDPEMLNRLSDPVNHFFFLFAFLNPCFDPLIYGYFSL
Sequence of KiSS-1 receptor (Homo sapiens) (Q969F8 whole entry, looked up): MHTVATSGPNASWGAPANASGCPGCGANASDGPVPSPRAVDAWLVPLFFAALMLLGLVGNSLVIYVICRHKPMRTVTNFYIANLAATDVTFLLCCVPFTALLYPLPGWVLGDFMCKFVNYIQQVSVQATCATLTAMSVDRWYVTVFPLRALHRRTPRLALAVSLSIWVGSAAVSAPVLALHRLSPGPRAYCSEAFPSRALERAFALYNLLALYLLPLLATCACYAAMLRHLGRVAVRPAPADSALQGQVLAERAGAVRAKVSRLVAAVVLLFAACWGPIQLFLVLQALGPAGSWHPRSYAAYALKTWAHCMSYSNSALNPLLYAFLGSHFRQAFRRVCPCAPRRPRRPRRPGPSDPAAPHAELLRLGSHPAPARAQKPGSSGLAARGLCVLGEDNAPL
Sequence of Beta-2 adrenergic receptor (Homo sapiens) (P07550 whole entry, looked up): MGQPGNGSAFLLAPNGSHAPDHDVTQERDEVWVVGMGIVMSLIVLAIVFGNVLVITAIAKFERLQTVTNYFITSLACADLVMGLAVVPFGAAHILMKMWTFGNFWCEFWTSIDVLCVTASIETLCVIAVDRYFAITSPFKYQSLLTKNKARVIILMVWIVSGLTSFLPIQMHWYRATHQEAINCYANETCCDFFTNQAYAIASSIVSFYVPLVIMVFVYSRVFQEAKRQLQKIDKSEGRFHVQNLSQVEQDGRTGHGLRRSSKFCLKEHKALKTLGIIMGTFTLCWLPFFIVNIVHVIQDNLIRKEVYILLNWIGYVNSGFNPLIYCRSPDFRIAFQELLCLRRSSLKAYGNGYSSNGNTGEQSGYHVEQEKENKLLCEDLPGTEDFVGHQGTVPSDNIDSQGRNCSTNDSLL
Sequence of 5-hydroxytryptamine receptor 2A (Homo sapiens) (P28223 whole entry, looked up): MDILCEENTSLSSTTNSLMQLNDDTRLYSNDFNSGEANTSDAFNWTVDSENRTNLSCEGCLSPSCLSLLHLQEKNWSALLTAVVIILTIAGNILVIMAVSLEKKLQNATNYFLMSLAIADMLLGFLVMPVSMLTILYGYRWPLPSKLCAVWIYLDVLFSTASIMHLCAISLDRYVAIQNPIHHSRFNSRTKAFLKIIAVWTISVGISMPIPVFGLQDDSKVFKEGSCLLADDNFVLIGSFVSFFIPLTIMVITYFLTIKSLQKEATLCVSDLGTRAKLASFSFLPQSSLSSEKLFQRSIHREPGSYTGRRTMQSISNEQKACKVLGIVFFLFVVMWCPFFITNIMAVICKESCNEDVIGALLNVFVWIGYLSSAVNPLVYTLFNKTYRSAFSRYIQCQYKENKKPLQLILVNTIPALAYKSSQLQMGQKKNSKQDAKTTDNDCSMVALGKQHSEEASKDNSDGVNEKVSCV
Sequence of Muscarinic acetylcholine receptor M1 (Homo sapiens) (P11229 whole entry, looked up): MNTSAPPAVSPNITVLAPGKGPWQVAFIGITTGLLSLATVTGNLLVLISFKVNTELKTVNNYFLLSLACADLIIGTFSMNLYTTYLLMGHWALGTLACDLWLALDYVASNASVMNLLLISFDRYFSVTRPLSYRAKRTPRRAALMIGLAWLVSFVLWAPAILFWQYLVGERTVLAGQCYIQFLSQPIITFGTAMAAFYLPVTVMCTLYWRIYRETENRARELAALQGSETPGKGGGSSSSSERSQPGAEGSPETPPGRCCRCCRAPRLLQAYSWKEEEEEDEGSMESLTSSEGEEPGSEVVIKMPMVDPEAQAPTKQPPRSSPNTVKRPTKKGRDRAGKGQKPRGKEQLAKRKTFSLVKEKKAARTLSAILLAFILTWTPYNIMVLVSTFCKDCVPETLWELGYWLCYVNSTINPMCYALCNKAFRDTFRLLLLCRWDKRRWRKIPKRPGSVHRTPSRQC

Row | SMILES | Potency [1] | Potency [2] | Potency [3] | Potency [4] | Potency [5] | Potency [6] | Potency [7] | Potency [8] | Potency [9] | Potency [10] | Potency [11] | Potency [12] | Potency [13] | Potency [14] | Potency [15] | Potency [16] | Potency [17] | Potency [18] | Potency [19] | Potency [20]
1 | CCCCCBr | inactive | inactive | inactive | inactive | inactive | inactive | inactive | inactive | inactive | inactive | inactive | inactive | inactive | inactive | inactive | inactive | inactive | inactive | inactive | 
2 | C=C(C)[C@H]1Cc2c(ccc3c2O[C@@H]2COc4cc(OC)c(OC)cc4[C@@H]2C3=O)O1 | inactive and 29.8 nM (active) | 13.9 µM (active) and 13.7 µM (active) and inactive | inactive |  |  | inactive | inactive |  |  |  |  |  |  |  | inactive |  | inactive | inactive | inactive | inactive
3 | CC(C)C1(C)N=C(c2nc3ccccc3cc2C(=O)O)NC1=O (centres undefined) | inactive | inactive | inactive | inactive | inactive | inactive | inactive | inactive | inactive | inactive | inactive | inactive | inactive | inactive | inactive | inactive |  | inactive | inactive | 
4 | Cc1cc(Cl)ccc1N | inactive | inactive | inactive |  |  | inactive | inactive | inactive |  | inactive | inactive | inactive | inactive | inactive | inactive | inactive | inactive | inactive | inactive | inactive
5 | CCNc1nc(Cl)nc(NC(C)C)n1 | inactive | inactive | inactive | inactive | inactive | inactive | inactive | inactive | inactive | inactive | inactive | inactive | inactive | inactive | inactive | inactive | inactive | inactive | inactive | 
6 | N#CC(Cl)(Cl)Cl | inactive | inactive | inactive | inactive | inactive | inactive | inactive | inactive | inactive | inactive | inactive | inactive |  |  | inactive | inactive |  | inactive | inactive | 
